# Compound activity: PubChem, several laboratories
# SARS 3CLpro inh: SARS-CoV 3CLpro protease inhibition. P0C6X7. recombinant SARS-CoV 3CLpro, quenched FRET peptide cleavage. inhibition, % at 6 µM. 290,000 compounds, 0.14% hits; in the data active means inhibition above about 12%
# CCHFV vOTU inh: CCHFV vOTU protease inhibition; 370,000 compounds, 0.55% hits; Pep-AMC fluorescence; inhibition, % at 11.5 µM; in the data active means inhibition above about 30%; further: 0% = vehicle wells with enzyme and 100% = no enzyme wells
# BoNT-A LC inh2: inhibitors of Botulinum neurotoxin A light chain protease; 360,000 compounds, 0.17% hits; inhibition, % at 10 µM; multiplex microsphere protease substrate cleavage, flow cytometry; further: plate controls were buffer without enzyme for full effect and enzyme alone for no effect
# BoNT F protease: inhibitors of Botulinum neurotoxin F light chain protease; AID 588497; inhibition, % at 10 µM; 360,000 compounds, 0.22% hits; Multiplex microsphere protease cleavage assay, flow cytometry; in the data active means inhibition above about 35%, passing the limit was not always enough; inconclusive means no clear call, values can overlap the other calls; further: plate controls were buffer without enzyme for full effect and enzyme alone for no effect
# Anthrax LF prot: inhibitors of Bacillus anthracis lethal factor protease; P15917; multiplex microsphere protease cleavage assay, LF; inhibition, % at 10 µM; 360,000 compounds, 0.12% hits; AID 588501; further: plate controls were buffer without enzyme for full effect and enzyme alone for no effect
# Target sequence (P15917 whole entry, looked up): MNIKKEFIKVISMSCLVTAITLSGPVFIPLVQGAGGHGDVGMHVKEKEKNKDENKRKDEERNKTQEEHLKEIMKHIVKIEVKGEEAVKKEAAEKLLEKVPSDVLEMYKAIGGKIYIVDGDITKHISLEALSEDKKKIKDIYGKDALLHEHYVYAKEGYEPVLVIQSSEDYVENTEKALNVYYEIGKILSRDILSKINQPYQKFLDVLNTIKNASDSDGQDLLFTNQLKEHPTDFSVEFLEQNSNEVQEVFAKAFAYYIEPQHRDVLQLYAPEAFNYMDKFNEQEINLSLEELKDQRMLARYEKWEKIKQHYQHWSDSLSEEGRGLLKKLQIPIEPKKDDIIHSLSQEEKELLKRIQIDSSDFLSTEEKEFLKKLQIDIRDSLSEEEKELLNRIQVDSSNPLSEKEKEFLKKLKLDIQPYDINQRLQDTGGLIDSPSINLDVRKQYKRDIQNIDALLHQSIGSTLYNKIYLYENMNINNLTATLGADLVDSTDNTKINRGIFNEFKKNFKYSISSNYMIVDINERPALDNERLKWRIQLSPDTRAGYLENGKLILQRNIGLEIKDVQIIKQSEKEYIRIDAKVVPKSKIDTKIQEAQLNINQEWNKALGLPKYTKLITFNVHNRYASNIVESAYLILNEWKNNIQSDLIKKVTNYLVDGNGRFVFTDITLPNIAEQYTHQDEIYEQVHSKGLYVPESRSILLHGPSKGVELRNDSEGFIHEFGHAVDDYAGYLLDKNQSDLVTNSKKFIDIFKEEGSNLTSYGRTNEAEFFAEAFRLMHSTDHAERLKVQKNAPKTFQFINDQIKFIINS
# Bead autofluor: compound fluorescence in toxin protease inhibitor counterscreen. compound autofluorescence counterscreen, microsphere flow cytometry; hits give high values. fluorescence intensity (no concentration beside the values). 360,000 compounds, 3.1% hits; in the data active means fluorescence intensity above about 16000; inconclusive means no clear call, values can overlap the other calls
# The depositor's hits bear a star; u = inconclusive; x = no result given. Only some compounds are listed: those with a hit (about 3.9% of all), similar ones and a draw of the others. Unless noted, no stated cut-off is given here; in the data, active means inhibition above about 30%; inconclusive means no clear call, values can overlap the other calls; inactive means below that.
SMILES,SARS 3CLpro inh,CCHFV vOTU inh,BoNT-A LC inh2,BoNT F protease,Anthrax LF prot,Bead autofluor
COc1ccc(/C=N/NC(=S)Nc2ccccc2)cc1COc1cccc(C)c1C,9,-2,0,0,-8,4946
CCOC(=O)NC1(C(F)(F)F)C(=O)N(Cc2ccccn2)C2=C1C(=O)CC(C)(C)C2 (centres undefined),-5,-5,-1,-5,-1,16536*
CC12CC3CC(C)(C1)CC(C(=O)NNC(=O)c1ccncc1)(C3)C2,3,18,0,-8,2,6158
CCCCN(C(=O)Cn1nnc2ccccc21)C(C(=O)NCCOC)c1cccs1 (centres undefined),2,-7,0,-2,2,3703
COc1cccc(N2CCN(C3CCCC(C)C3)CC2)c1 (centres undefined),0,x,-4,-4,-7,24685*
COc1ccc(C(=O)NCc2cccnc2)cc1S(=O)(=O)N1CCOCC1,-1,-6,u,-5,1,21445*
CCOC(=O)c1c(NC(=O)COC(=O)c2ccccn2)sc(C(=O)N(C)C)c1C,x,5,-4,1,0,u
CN1C(=S)SC(C)(NO)C1(C)C (centres undefined),-3,x,-9,-11,-6,18153*
COC(=O)CN1CCN(C(=O)c2nocc2C)CC1,x,-6,x,x,x,x
CCc1c(C)nc(N)nc1N1N=C1SC,-2,-2,-1,-1,3,5437
CC(C)N1CCc2c(sc(NC(=S)NC(=O)c3ccccc3)c2C#N)C1,-19,-1,32*,-88,-13,2308
CN(C)/N=C/c1c(O)ccc2ccccc12,0,20,0,-5,-3,2910
Nc1c(-c2ccc(Cl)cc2)cnc2ncnn12,-5,10,1,0,-1,23393*
COc1ccc(CN(CCN2CCOCC2)C(=O)c2ccc(F)cc2F)cc1OC,x,-4,x,x,x,x
CCCCOc1ccc(C(=O)NCC2(c3ccccc3)CCOCC2)cc1,0,6,u,2,0,22415*
O=C(CN1C(=O)c2ccccc2C1=O)Nc1cccc2cccnc12,4,-1,0,-3,-1,5918
CC(NC(=O)c1cc(-c2cccs2)on1)c1ccccc1 (centres undefined),4,-1,u,-2,-12,16362*
O=C(c1ccccc1Cl)N1CCN(c2ccccn2)CC1,2,0,-1,4,-3,3893
Cc1nc2c(C(=O)NCc3ccccc3Cl)c[nH]n2c(=O)c1Cl,10,29,0,0,0,13100
CCOC(=O)N(c1ccccc1)P1(=S)OCCO1,2,2,x,x,x,x
Cc1nnc(NC(=O)CCSc2ccc(Cl)cc2)s1,-1,-1,0,-3,0,2675
CCOC(=O)N1CCN(C(=O)c2ccc3c(=O)n(Cc4ccc(Cl)cc4)c(=S)[nH]c3c2)CC1,-6,-3,1,-1,-2,19158*
c1ccc(OCCn2cnc3ccccc32)cc1,-6,-1,u,25,-4,17262*
Cc1cccc(N(CC(=O)NC2CCCCC2)C(=O)CCC(=O)Nc2nccs2)c1,-2,-11,1,6,3,5809
CCN(CC)c1ccc(NC(=O)CCS(=O)(=O)c2ccc(Br)cc2)c(C)c1,1,5,1,30,-4,3803
SMILES,SARS 3CLpro inh,CCHFV vOTU inh,BoNT-A LC inh2,BoNT F protease,Anthrax LF prot,Bead autofluor
O=C1/C(=C\c2cc(Cl)c(O)c(Cl)c2)SC(=S)N1Cc1ccccc1,-47,-3,-12,-8,18,17886*
Cc1noc(C)c1C(=O)Nc1nc(-c2cc(F)ccc2F)cs1,x,-4,-3,3,-4,6880
Cc1nc(N)sc1-c1csc(N(C)c2ccc(O)cc2)n1,1,-6,0,-6,-1,23793*
O=c1[nH]cnc2c1C(c1ccccc1[N+](=O)[O-])c1c(nc[nH]c1=O)O2,-1,-11,3,3,-2,20743*
CN(CC(=O)Nc1ccccc1Br)C(=O)c1ccccc1OCc1ccc(Cl)cc1,x,8,0,-3,-2,3410
CNc1oc(-c2ccccc2F)nc1S(=O)(=O)c1ccc(C)cc1,2,1,0,8,6,4632
Nc1ccn([C@@H]2O[C@H](CNCc3cc(Br)ccc3OCc3ccccc3)[C@@H](O)[C@H]2O)c(=O)n1,x,-8,0,-11,-3,3920
Cc1ccc(S(=O)(=O)Oc2ccc(/C=C3\N=C(c4cccc(C)c4)OC3=O)cc2)cc1,1,-3,4,4,3,21802*
COc1ccccc1C(=O)N1CCCC(c2nc(-c3cccs3)no2)C1 (centres undefined),x,0,x,x,x,x
COc1ccc(CNc2oc(COc3ccc(Cl)cc3)nc2C#N)cc1,6,-7,-4,-10,-3,20982*
CCOC(=O)C1=C(Cc2ccc(Cl)cc2)C(=O)c2ccccc2C1=O,1,x,3,-10,-9,23250*
COc1ccc(CN(CCN2CCOCC2)C(=O)c2cc(F)ccc2C)cc1OC,x,-6,x,x,x,x
Cc1nn(CCC#N)c(NC(=O)c2ccc(Cl)cc2Cl)c1P(=O)(Nc1ccc([N+](=O)[O-])cc1)N1CCOCC1 (centres undefined),-1,8,1,3,0,16178*
CCn1nc(NC(=O)c2ccncc2)c2cc3ccc(C)cc3nc21,0,-3,-3,-3,1,20719*
CCOC(=O)c1cc(NC(=O)c2ccccc2)c(=O)oc1-c1ccccc1,0,0,-1,-5,-4,u
COc1ccc(OP(=O)(Nc2ccccc2)Nc2ccccc2)cc1,-1,8,16,14,-13,17088*
Cc1ccc(Cn2c(=O)cc(C(=O)O)c3ccccc32)cc1,-4,x,1,0,2,10046
Cc1[nH]n(C(N)=S)c(=O)c1N=Nc1ccc(S(=O)(=O)N2CCCCCC2)cc1,-2,6,u,-12,-3,21910*
c1ccc2c3c(cc(N4CCOCC4)c2c1)OC1(N2CCOCC2)CCCCC1O3 (centres undefined),-2,-2,4,36*,2,4432
O=C(CCCc1nc2ccccc2s1)NCc1ccccc1,1,-4,1,4,-4,2640
C=CC[C@]1(c2ccccc2)C(=O)N2C[C@H]3CON(C)[C@H]3C[C@H]2c2ccccc21,x,-4,x,x,x,x
Cc1ccc(S(=O)(=O)N2[C@@H](c3ccc(C#N)cc3)C(C(=O)O)=C[C@H]2CC2CCCC2)cc1,x,15,0,-7,-1,4294
Cc1cc(C=C2C(=O)N(C)C(=S)N(C)C2=O)c(C)n1C1CCCC1,-5,3,54*,27,38*,4034
